Each structure is given as a SMILES string. Out of some 63,000 compounds screened, about 1,100 (1.7%) were called active. Shown is part of a subset that was picked to be rich in actives. Potency and affinity values are given separately. Unmarked numbers belong to inactive results.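 Rule for the calls: active = compounds whose percent cytotoxicity in the single-dose primary screen, scaled between solvent and toxic-drug controls, exceeds 50; inactive = the rest.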

The nature of this assay: viability loss of HPDE-C7K cells – cell-based, fluorescence, HTS, primary screen (AID 431).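 Note: 0% = DMSO solvent wells and 100% = doxorubicin-treated wells.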 The following applies: HPDE-C7K KRASV12 cells, Alamar Blue viability, 48 h; at 10 µM; stronger effect = higher value.
Regarding `C=C(C)COc1ccc(-c2nc(N)ncc2Oc2ccccc2OC)c(O)c1`, the cytotoxicity was -4.5%.

Consider `COC(=O)c1ccc(C2/C(=C(\O)c3ccc(OC)c(C)c3)C(=O)C(=O)N2c2cc(C)on2)cc1` (stereo not given), for which the cytotoxicity was 13.9%.

`O=C(COC(=O)CCC1CCCC1)Nc1ccc(Cl)cn1`: the cytotoxicity is -7.1%.

For `Cc1cc(C(=O)OCC(=O)N2CC(C)CC(C)C2)c(C)o1` (stereo not given), the cytotoxicity is -1%.

For the compound `c1coc(CNc2nc(N3CCCCC3)nc3ccccc23)c1`, the cytotoxicity was 38.2%.

`NC(=O)CSc1nnc(CNc2ccc(F)cc2)n1CC1CCCO1` (stereo not given): the cytotoxicity was -7.7%.

On to `CN1CC2=Cc3ccccc3OC23Oc2ccccc2C=C3C1`, for which the cytotoxicity is 60.6% (active).

Consider `COc1cc2c(cc1OC)C(/C(C#N)=N\O)=NC(C)(C)C2`, for which the cytotoxicity is 7%.

With `O=C1c2ccncc2C(=O)N1C1CCCCC1`, the cytotoxicity is 2.8%.

In the case of `N#Cc1c2n(cnc1=O)CCCCC2`, the cytotoxicity is 0%.

Take `On1cnnc1-c1ccccc1`: the cytotoxicity was -12.7%.

For the compound `CCn1c(=O)c(C(=O)NCCNCCO)c(O)c2ccccc21`, the cytotoxicity was 13.9%.

On to `COc1ccc(C(C)=O)c2c(O)cccc12`, for which the cytotoxicity was 12.2%.

Consider `CC(C)[C@H](NC(=O)OC(C)(C)C)c1nnc(S(=O)(=O)Cc2c(F)cccc2Cl)o1`, for which the cytotoxicity was -5.9%.

As for `Cc1nc(-c2ccc(C(=O)O)cc2)cs1`, the cytotoxicity is -9.4%.

Turning to `O=C(O)Cc1nc2nc3c(c(=O)n2[nH]1)CCCC3`, the cytotoxicity is 2%.

`CCCc1cc(C(=O)Nc2ccc(C)cc2)no1`: the cytotoxicity was -1.5%.

On to `CCOC(=O)CSC1=C(C#N)C(c2sccc2C)CC(=O)N1` (stereo not given), for which the cytotoxicity was 52% (active).

Regarding `COC(=O)C(C)NC(=O)C(C)NC(=O)OCc1ccccc1` (stereo not given), the cytotoxicity is 8%.

Regarding `O=C(Cc1ccccc1)N(c1ccc(F)cc1)C1C=CS(=O)(=O)C1` (stereo not given), the cytotoxicity was 3.4%.

As to `O=C(Nc1ccc2c(c1)OCO2)C1CCCN(S(=O)(=O)c2cccs2)C1` (stereo not given), the cytotoxicity was 0.2%.

In the case of `Cc1cccc2cc(C#N)c(SCCN3CCCCC3)nc12`, the cytotoxicity is 57.1% (active).

Consider `COc1ccc(-n2c(SCC(=O)c3c(N)n(C)c(=O)n(C)c3=O)nc3ccccc32)cc1`, for which the cytotoxicity was 7.4%.

`CCC(=O)Nc1c(C#N)c2nc3ccccc3nc2n1-c1ccccc1C`: the cytotoxicity was 2.8%.

As for `O=C(OCCCc1ccncc1)c1ccc(S(=O)(=O)N2CCOCC2)cc1`, the cytotoxicity is -10.8%.

As to `O=C(Nc1ccc(Br)cc1F)c1ccncc1`, the cytotoxicity is -12.6%.

On to `Cc1ccc(OCc2nc(-c3ccccn3)no2)c(Br)c1`, for which the cytotoxicity is 26.3%.

As for `CCCCN(CC)C(=O)c1ccc(Cl)c(Cl)c1`, the cytotoxicity is -3.6%.

In the case of `CCc1ccc(C2CC(=O)N3CN(c4ccccc4)CSC3=C2C#N)cc1` (stereo not given), the cytotoxicity is 2.4%.

For `O=C(Nc1ccc(N2CCOCC2)cc1)c1ccc2nc(-c3ccco3)c(-c3ccco3)nc2c1`, the cytotoxicity is -26.4%.

With `COc1cccc(C(=O)Nc2nnc(-c3ccc(Cl)cc3)o2)c1`, the cytotoxicity is 85% (active).

For `O=C(O)C1CCN(c2nc(-c3ccccc3)nc3c2oc2ccccc23)CC1`, the cytotoxicity was 27.2%.

`COc1cccc(NC(=O)NC2CCN(Cc3nnnn3Cc3ccc(F)cc3)CC2)c1`: the cytotoxicity was -3.4%.

Regarding `COc1cccc(C2CC(=O)Nc3cc4c(cc32)OCCO4)c1OC(C)C` (stereo not given), the cytotoxicity is 34.4%.

For the compound `COc1cc2nc(N3CCN(C(=O)C4COc5ccccc5O4)CC3)nc(N)c2cc1OC` (stereo not given), the cytotoxicity was 43.4%.

On to `CCCCn1c(SCc2c(C)noc2C)nc2cc(S(N)(=O)=O)ccc21`, for which the cytotoxicity is 39.5%.

Regarding `CC1CCc2c(nc3ncnn3c2N2CCN(c3ccccc3F)CC2)C1` (stereo not given), the cytotoxicity is -5.6%.

With `CCc1nnc(NC(=O)c2ccc(S(=O)(=O)N(CC(C)C)CC(C)C)cc2)o1`, the cytotoxicity was 47.6%.

On to `COc1cc2c(=O)n(Cc3ccco3)c(=O)n(CC(=O)c3cccc(Br)c3)c2cc1OC`, for which the cytotoxicity is 50% (active).

With `N#CC1=C(N)Oc2cc(O)ccc2C1c1ccncc1` (stereo not given), the cytotoxicity is -1.3%.

As for `Cc1ccc(NCc2nnc3n2CCCCC3)cc1`, the cytotoxicity was -2.7%.

Consider `COc1ccc(N=c2oc3cc(O)ccc3cc2C(=O)NCC2CCCO2)c(OC)c1` (stereo not given), for which the cytotoxicity is 53.8% (active).

`Cn1c(=O)c2c(nc(NCc3cccnc3)n2Cc2cccc(C(F)(F)F)c2)n(C)c1=O`: the cytotoxicity is -17.6%.

In the case of `CCOc1ccc2nc(NC(=O)CN3CCC(n4nnc5cc(F)ccc54)CC3)sc2c1`, the cytotoxicity is 66.6% (active).

For the compound `COCCn1c(Cc2ccccc2)nnc1SCC(=O)NC(C)C`, the cytotoxicity was -14.6%.

With `O=C(Nc1ccccc1)c1ccc(S(=O)(=O)NCc2ccco2)cc1`, the cytotoxicity is -6.4%.

On to `COc1ccc(C(C(=O)NC(C)(C)C)N(Cc2ccco2)C(=O)CCC(=O)Nc2cc(C)on2)cc1` (stereo not given), for which the cytotoxicity was -10%.

As to `COc1cccc(C(=O)Nc2ccc(-c3nc4ccccc4o3)c(O)c2)c1`, the cytotoxicity is 24.7%.

For the compound `Cc1c(C(=O)N2CCOCC2)[nH]c2c1C(=O)CC(c1ccccc1Cl)C2` (stereo not given), the cytotoxicity was 55.9% (active).

As to `Cc1ccc(Cn2c(CN3CC(C)OC(C)C3)nc3c2c(=O)n(C)c(=O)n3C)cc1` (stereo not given), the cytotoxicity was -6.7%.

For `CCCn1c(C)nc2c(c1=O)c1nc3ccccc3nc1n2CCC1=CCCCC1`, the cytotoxicity is 16.1%.

`O=C(CSc1nc2ccccc2s1)NC(=O)NCc1ccco1`: the cytotoxicity is 87.6% (active).

Take `Cc1cc(N2C3CCC2CC(O)(c2ccc(F)cc2)C3)nc(-c2ccccc2)n1` (stereo not given): the cytotoxicity is 76.5% (active).

Regarding `COCCNC(=O)c1ccccc1-c1ccccc1C(=O)O`, the cytotoxicity was 7.4%.

As for `Cn1c(-c2ccc3c(c2)OCO3)cnc1NCc1cccc(Cl)c1`, the cytotoxicity was 63.6% (active).

As to `C[C@]12CC[C@@H]3c4ccc(OC(=O)c5ccccc5)cc4CC[C@H]3[C@@H]1CC[C@@H]2O`, the cytotoxicity was 54.4% (active).

Regarding `O=C(CN(C1CCCCC1)S(=O)(=O)c1ccccc1)NCc1cccnc1`, the cytotoxicity is 73.1% (active).

As for `Cn1c(=O)c2c(nc(CN3CCN(C(=O)c4ccco4)CC3)n2CCc2ccccc2)n(C)c1=O`, the cytotoxicity was -4.3%.

In the case of `Cc1cccc(NC(=O)c2ccc(S(=O)(=O)N3CCCCC3)cc2)n1`, the cytotoxicity is 2.7%.

Turning to `C=CCc1c(C)c(C#N)c2nc3ccccc3n2c1NCCN(C)C`, the cytotoxicity is 5.5%.

On to `Cc1ccc(NC(=O)CSC2=C(C#N)C(c3ccco3)C3=C(CCCC3=O)N2)cc1` (stereo not given), for which the cytotoxicity was 2.1%.

For the compound `COc1ccc2c(c1)CCc1c(C(=O)Nc3ccn(Cc4ccc(C)cc4)n3)noc1-2`, the cytotoxicity is -1.5%.

Consider `CN(C)/C=C1/Sc2ccccc2C1=O`, for which the cytotoxicity was -18.3%.

On to `CCCCn1c2c(c3ccccc31)CCc1nonc1-2`, for which the cytotoxicity is 14.8%.

In the case of `COc1ccccc1NC(=O)CN1CCN(CC(=O)Nc2ccc(F)cc2)CC1`, the cytotoxicity was 11.3%.

As to `Cc1ccc2nc(NCc3ccccc3)[nH]c2c1`, the cytotoxicity is 85% (active).

As for `O=C1CN(C(=O)c2cccs2)c2ccccc2N1`, the cytotoxicity is -12.5%.

As to `CCOc1ccc(C(=O)N2CCc3cc(OC)c(OC)cc3C2)cc1OCC`, the cytotoxicity was 45.5%.

Take `O=C(O)c1cccc(Cn2cc(Br)cn2)c1`: the cytotoxicity is -3.7%.

As to `COC(=O)C1=C(C)n2cnnc2NC1c1ccc(Cl)cc1` (stereo not given), the cytotoxicity is 6.1%.

Regarding `Cc1cc(OCCOCCN(C)CCO)cc(C)c1Cl`, the cytotoxicity is 16.8%.

Regarding `Cc1ccccc1NC(=O)N1C2CCCC1CC(NC(=O)C(C)(C)C)C2` (stereo not given), the cytotoxicity is -3.9%.

Consider `CCCCNS(=O)(=O)c1ccc2nc(SCC(=O)Nc3sccc3C#N)[nH]c2c1`, for which the cytotoxicity was 80.6% (active).

`CC(=O)N1C(=O)C2(Nc3ccccc3N2)c2ccccc21`: the cytotoxicity was 2.8%.

As to `CN1CCN(C(c2cccnc2)c2ccc3cccnc3c2O)CC1` (stereo not given), the cytotoxicity is -15.1%.

Turning to `CCN(C(=O)COc1ncnc2ccc(Br)cc12)C1CCS(=O)(=O)C1` (stereo not given), the cytotoxicity is -5.5%.

Consider `COc1cccc(NC(=O)C2CCCN(S(=O)(=O)c3cccc4cccnc34)C2)c1` (stereo not given), for which the cytotoxicity was 20.1%.

Consider `c1coc(-c2nc(-c3ccco3)c(-c3ccco3)nc2-c2ccco2)c1`, for which the cytotoxicity is -1.8%.

With `O=C(Nc1ccccc1N1CCN(C(=O)c2ccccc2)CC1)c1cc2ccccc2o1`, the cytotoxicity is -7.4%.

As to `Cc1ccc(/C(O)=C2\C(=O)C(=O)N(c3cc(C)on3)C2c2cccc(Cl)c2)cc1` (stereo not given), the cytotoxicity was 55.9% (active).

For the compound `COc1cc(/C=C/C2=NC(=O)C(C)(C)O2)ccc1O`, the cytotoxicity is 32.6%.

For the compound `Cc1cnc(C(=O)Nc2ccccc2C(=O)N2CCOCC2)cn1`, the cytotoxicity was 1.7%.

As to `O=C(Nc1cccnc1N1CCOCC1)c1ccco1`, the cytotoxicity is -0.2%.

For the compound `C/C=C(/C(=C/C)c1ccc(O)cc1)c1ccc(O)cc1`, the cytotoxicity was 111% (active).

With `OC1CCCN(Cc2cccc3ccccc23)C1` (stereo not given), the cytotoxicity is 9.5%.

With `COc1ccc(C(O)C(CN2CCOCC2)c2ccccc2)cc1F` (stereo not given), the cytotoxicity is -8.6%.

In the case of `Clc1ccc(-c2nc(NCCN3CCOCC3)c3ccccc3n2)cc1`, the cytotoxicity is 40.9%.

`N#CC(C#N)=c1ccc2c(c1)N1C3=C(CCCC3)CC3CCCCC31N=2` (stereo not given): the cytotoxicity is 71.7% (active).

In the case of `Cn1c(CCCCCN)nc2ccccc21`, the cytotoxicity is -27.2%.

For `Cc1cc(C)c2c(CN3CCN(C/C=C/c4ccccc4)CC3)cc(=O)oc2c1`, the cytotoxicity was 72.7% (active).

Turning to `CC(=O)C1=C(C)N=c2s/c(=C/c3ccc4c(c3)OCO4)c(=O)n2C1c1ccc(N(C)C)cc1` (stereo not given), the cytotoxicity was -0.2%.

In the case of `O=C(Cn1ncc2c(=O)oc3ccccc3c21)NC1CC1`, the cytotoxicity is -0.5%.

Regarding `CCN(CC)c1ccc(NC(=O)C2CCCN(S(=O)(=O)c3cccnc3)C2)c(C)c1` (stereo not given), the cytotoxicity is -9.5%.

For `Cc1cc(C)n(CNc2nc(C(F)(F)F)cs2)n1`, the cytotoxicity was -4.6%.

For the compound `O=C1CC(C(F)(F)C(F)(F)C(F)(F)C(F)F)=Nc2ccccc2N1`, the cytotoxicity was -3.2%.

On to `COc1ccc(-c2cc(=O)n(-c3nc4ccccc4[nH]3)[nH]2)cc1`, for which the cytotoxicity was 10.5%.

On to `O=C(CCN1Cc2ccccc2C1)c1ccc2c(c1)OCCO2`, for which the cytotoxicity was -11.8%.

Regarding `Cc1ccc(S(=O)(=O)NCCC(=O)Nc2nnc(C3CC3)s2)cc1C`, the cytotoxicity was 5.5%.

In the case of `N#Cc1cccc(C(c2nnnn2CCc2ccccc2)N2CCN(C3CCCCC3)CC2)c1` (stereo not given), the cytotoxicity was 7.9%.

Regarding `COc1ccc(CCNC(=O)CSc2nnc(-c3cccc(C)c3)o2)cc1OC`, the cytotoxicity was -3.4%.

Source of the values: PubChem BioAssay AID431 (Sanford-Burnham Center for Chemical Genomics, 2006).
